miR-122_inh – miR-122 suppressors via Renilla sensor increase, primary screen, cell-based, Huh7 psiCHECK-miR122, Renilla luciferase, single point; 48 h; activation, % at 12.5 µM; 0.14% of 340,000 active; AID 623901, 2012;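 active = mean activation of 30% or more, with every replicate also reaching 30%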;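 note: 0% = median of neutral control wells and 100% = median of positive control wells; higher luciferase signal means stronger suppression of miR-122 activity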
Numbers without * were called inactive. The list is a sample of the results.

SMILES miR-122_inh
COc1ccccc1-c1cnc2c(c1)C(=O)N([C@H](C)CO)C[C@H](C)[C@H](CN(C)C(=O)c1ccccc1)O2 3
CC(C)NC(=O)N(C)C[C@@H]1Oc2cc(C3=CCCCC3)ccc2S(=O)(=O)N([C@H](C)CO)C[C@H]1C -4
CCCn1c(CC)nc([N+](=O)[O-])c1S(=O)(=O)c1ccccc1 48*
COCC#Cc1cnc2c(c1)C(=O)N([C@H](C)CO)C[C@H](C)[C@H](CN(C)C(=O)Nc1c(C)noc1C)O2 -22
CC(C)CC#Cc1cnc2c(c1)C(=O)N([C@H](C)CO)C[C@H](C)[C@@H](CN(C)C(=O)Cc1ccccc1)O2 -22
C[C@H](CO)N1C[C@H](C)[C@@H](CN(C)C(=O)CC2CC2)Oc2cc(C#CCC3CCCC3)ccc2S1(=O)=O -49
C[C@@H]1CN([C@H](C)CO)S(=O)(=O)c2ccc(-c3ccccc3)cc2O[C@H]1CN(C)S(=O)(=O)c1ccccc1F -6
COc1ccccc1C#Cc1ccc2c(c1)O[C@H](CN(C)Cc1cccnc1)[C@H](C)CN([C@@H](C)CO)S2(=O)=O 39*
C[C@@H]1CN([C@@H](C)CO)C(=O)c2cc(-c3cccc(F)c3)cnc2O[C@@H]1CN(C)S(C)(=O)=O 1
CNC[C@@H]1Oc2cc(C#Cc3cccc(F)c3)ccc2S(=O)(=O)N([C@@H](C)CO)C[C@H]1C 2
COCC(=O)N(C)C[C@@H]1Oc2cc(-c3cncnc3)ccc2S(=O)(=O)N([C@@H](C)CO)C[C@H]1C 0
CO[C@H]1CN(C)C(=O)c2cc(NC(=O)Cc3ccccc3)ccc2OC[C@@H](C)N(C)C[C@@H]1C 1
C[C@@H]1CN([C@H](C)CO)C(=O)c2cc(C#Cc3ccccn3)cnc2O[C@H]1CN(C)Cc1cccnc1 4
Cc1noc(C)c1NC(=O)N(C)C[C@H]1Oc2ncc(C#CCC(C)C)cc2C(=O)N([C@H](C)CO)C[C@@H]1C -1
CO[C@@H]1CN(C)C(=O)c2cc(NC(=O)c3ccc(F)cc3)ccc2OC[C@H](C)N(C)C[C@H]1C 1
C[C@@H]1CN([C@H](C)CO)C(=O)c2cc(-c3ccncc3)cnc2O[C@H]1CN(C)C(=O)Cc1ccccn1 8
COCC(=O)N(C)C[C@@H]1Oc2ncc(/C=C/c3ccccc3)cc2C(=O)N([C@H](C)CO)C[C@@H]1C -1
C[C@H](CO)N1C[C@H](C)[C@H](CN(C)Cc2ccc(F)cc2)Oc2cc(C#Cc3ccccn3)ccc2S1(=O)=O 13
C[C@@H]1CN([C@@H](C)CO)C(=O)c2cccc(N(C)C)c2O[C@@H]1CN(C)Cc1ccc(C(=O)Nc2ccccc2N)cc1 -109
CCCNC(=O)Nc1ccc2c(c1)C(=O)N(C)[C@H]1CC[C@@H](CC(=O)NCC3CCCCC3)O[C@@H]1CO2 42*
COc1cccc(-c2cnc3c(c2)C(=O)N([C@@H](C)CO)C[C@H](C)[C@H](CN(C)CC2CCOCC2)O3)c1 8
CO[C@H]1CN(C)C(=O)c2ccc(NC(=O)c3ccccc3)cc2OC[C@H](C)N(C)C[C@H]1C -2
COc1ccccc1-c1ccc2c(c1)O[C@H](CN(C)S(=O)(=O)c1ccccc1)[C@@H](C)CN([C@@H](C)CO)S2(=O)=O -45
C[C@H](CO)N1C[C@H](C)[C@H](CN(C)C(=O)c2ccccn2)Oc2ncc(-c3ccc(F)cc3)cc2C1=O 7
CCCNC(=O)Nc1ccc2c(c1)OC[C@H](C)N(C)C[C@@H](C)[C@H](OC)CN(C)C2=O -1
SMILES miR-122_inh
CCC(=O)N1C[C@H](C)[C@@H](OC)CN(C)C(=O)c2ccc(NS(C)(=O)=O)cc2OC[C@H]1C 0
C[C@H]1CN([C@@H](C)CO)C(=O)c2cc(-c3cccc(F)c3)cnc2O[C@H]1CN(C)Cc1cncnc1 4
CCN(C[C@H]1[C@H](c2ccccc2)[C@@H](CO)N1C(=O)C1CC1)C(=O)NC1CCCC1 36*
C[C@H]1CN([C@@H](C)CO)C(=O)c2cc(C#Cc3ccccn3)cnc2O[C@H]1CN(C)C(=O)c1cnccn1 -2
CCN(C[C@@H]1[C@@H](c2ccccc2)[C@@H](CO)N1C(=O)COC)S(C)(=O)=O -92
COc1ccccc1-c1cnc2c(c1)C(=O)N([C@H](C)CO)C[C@H](C)[C@H](CN(C)Cc1ccccc1)O2 -2
CC(C)C(=O)Nc1ccc2c(c1)C(=O)N(C)[C@H]1CC[C@H](CC(=O)NCc3cccc(F)c3)O[C@H]1CO2 -440
C[C@@H]1CN([C@H](C)CO)C(=O)c2cccc(NC(=O)c3ccc(-c4nccs4)cc3)c2O[C@@H]1CN(C)Cc1ccc(C(=O)Nc2ccccc2N)cc1 -203
CO[C@H]1CN(C)C(=O)c2ccc(NC(=O)Nc3cccc(F)c3)cc2OC[C@@H](C)N(C)C[C@H]1C -2

Assay outcomes as filed in PubChem BioAssay.
